Set-up in all cases: scale not given: direction of the effect not stated beside the values
Assay [1] deals with Protein translocase subunit SecA (Escherichia coli (strain K12)) (UniProt P10408). Nature of the assay: Assay to Identify E. coli SecA ATPase Inhibitors. To be noted: 30 µM. It is filed as functional.
For assay [2], the target named is T1, Ubiquitin-activating enzyme e1, putative (Leishmania donovani (strain BPK282A1)) (UniProt E9BSI1).
T1 sequence (whole entry): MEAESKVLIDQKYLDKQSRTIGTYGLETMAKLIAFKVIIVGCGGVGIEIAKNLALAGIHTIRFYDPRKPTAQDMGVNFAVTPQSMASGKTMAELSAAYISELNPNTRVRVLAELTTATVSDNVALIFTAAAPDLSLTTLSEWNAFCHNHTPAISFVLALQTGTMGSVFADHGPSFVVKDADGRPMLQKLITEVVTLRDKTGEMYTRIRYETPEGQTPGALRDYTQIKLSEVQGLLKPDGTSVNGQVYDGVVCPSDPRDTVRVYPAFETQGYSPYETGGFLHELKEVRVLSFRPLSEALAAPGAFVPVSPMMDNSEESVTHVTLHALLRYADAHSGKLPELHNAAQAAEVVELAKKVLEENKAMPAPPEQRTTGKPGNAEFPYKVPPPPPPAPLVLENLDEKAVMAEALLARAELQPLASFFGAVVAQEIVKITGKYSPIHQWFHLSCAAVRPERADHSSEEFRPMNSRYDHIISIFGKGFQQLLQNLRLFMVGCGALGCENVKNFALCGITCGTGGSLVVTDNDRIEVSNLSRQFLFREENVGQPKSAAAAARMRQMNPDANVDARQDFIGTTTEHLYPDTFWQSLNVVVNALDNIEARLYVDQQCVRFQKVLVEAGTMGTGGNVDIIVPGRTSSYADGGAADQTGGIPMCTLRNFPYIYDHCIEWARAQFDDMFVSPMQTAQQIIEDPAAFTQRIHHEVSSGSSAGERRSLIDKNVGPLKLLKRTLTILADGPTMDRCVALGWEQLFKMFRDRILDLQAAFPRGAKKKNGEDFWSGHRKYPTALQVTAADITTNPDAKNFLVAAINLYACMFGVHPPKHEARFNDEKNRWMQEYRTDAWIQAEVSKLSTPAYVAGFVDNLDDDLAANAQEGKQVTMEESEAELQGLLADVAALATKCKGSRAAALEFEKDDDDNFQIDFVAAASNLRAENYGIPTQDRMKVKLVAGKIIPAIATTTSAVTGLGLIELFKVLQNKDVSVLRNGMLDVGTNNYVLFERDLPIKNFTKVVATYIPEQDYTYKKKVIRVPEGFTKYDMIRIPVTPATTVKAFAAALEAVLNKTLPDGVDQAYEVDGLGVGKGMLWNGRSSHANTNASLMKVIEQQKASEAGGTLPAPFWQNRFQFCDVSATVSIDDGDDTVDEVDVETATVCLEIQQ
As to the kind of experiment: Leishmania donovani Ubiquitin Activating Enzyme (LdE1). The assay is classed as functional. To be noted: 30 µM.

The target of assay [3] is AMP-activated protein kinase, AMPK (Homo sapiens) (UniProt P54646+O43741+P54619+Q9UGJ0+Q9Y478+Q13131+Q9UGI9). Nature of the assay: AMP-dependent Kinase enzyme assay. An in vitro enzyme assay that detects ADP turnover that is directly proportional to AMPK activity. This uses naive AMPK that is activated during the assay with MK-8722. The note with it: 30 µM. It is filed as functional.

For assay [4], the target named is Sialic acid-binding Ig-like lectin 9 (Homo sapiens) (UniProt Q9Y336). As to the kind of experiment: Hs-Siglec9 ALPHAscreen SOP 20170721. To be noted: 10 µM.
In the next assay the test system is Trypanosoma cruzi. As to the kind of experiment: Trypanosoma cruzi phosphomannomutase and mannose-1-phosphate guanylyltransferase assay. The note with it: 10 µM. It is filed as functional.
In assay [5] the target is T2, Arginase-2, mitochondrial (Homo sapiens) (UniProt P78540).
T2 sequence (whole entry): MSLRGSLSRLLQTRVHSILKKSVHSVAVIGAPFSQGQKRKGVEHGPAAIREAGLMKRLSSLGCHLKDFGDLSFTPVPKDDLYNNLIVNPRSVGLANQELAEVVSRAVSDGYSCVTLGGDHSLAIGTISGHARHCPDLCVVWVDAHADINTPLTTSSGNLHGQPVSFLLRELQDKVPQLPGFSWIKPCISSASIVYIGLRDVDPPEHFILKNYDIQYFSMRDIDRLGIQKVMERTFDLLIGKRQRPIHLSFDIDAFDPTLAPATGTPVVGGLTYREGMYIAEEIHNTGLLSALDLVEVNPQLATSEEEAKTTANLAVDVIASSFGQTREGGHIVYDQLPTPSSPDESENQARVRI
As to the kind of experiment: in vitro enzyme assay to detect the production of urea directly proportional to the activity of Arginase II. Also: in the data most compounds retested in dose-response had high values. It is filed as functional. To be noted: 33.3 µM.

Assay [6] deals with T3, Proteasome subunit beta (Trypanosoma cruzi) (UniProt O96673).
T3 sequence (whole entry): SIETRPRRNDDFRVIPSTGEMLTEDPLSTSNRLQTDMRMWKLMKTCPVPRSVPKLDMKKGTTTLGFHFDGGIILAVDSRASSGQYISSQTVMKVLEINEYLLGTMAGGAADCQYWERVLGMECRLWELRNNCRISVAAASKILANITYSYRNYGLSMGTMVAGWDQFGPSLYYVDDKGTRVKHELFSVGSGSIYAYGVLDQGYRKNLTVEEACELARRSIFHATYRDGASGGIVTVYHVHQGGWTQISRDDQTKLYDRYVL
As to the kind of experiment: Trypanosoma cruzi proteasome chymotrypsin-like activity (TcProtChymo) assay. Also: in the data most compounds retested in dose-response had high values. It is filed as functional. To be noted: 9.37 µM.

The species entered for the next assay is Homo sapiens. Nature of the assay: To identify inhibition of the IFN signalling (Jak-Stat) pathway via expression of an eGFP reporter gene under the control of an IFN-stimulated response element (ISRE) containing MxA promoter. The assay is classed as functional. The note with it: 30 µM.
Assay [7] deals with T4, Tyrosyl-tRNA synthetase, putative (Trypanosoma cruzi (strain CL Brener)) (UniProt Q4DSP6).
T4 sequence (whole entry): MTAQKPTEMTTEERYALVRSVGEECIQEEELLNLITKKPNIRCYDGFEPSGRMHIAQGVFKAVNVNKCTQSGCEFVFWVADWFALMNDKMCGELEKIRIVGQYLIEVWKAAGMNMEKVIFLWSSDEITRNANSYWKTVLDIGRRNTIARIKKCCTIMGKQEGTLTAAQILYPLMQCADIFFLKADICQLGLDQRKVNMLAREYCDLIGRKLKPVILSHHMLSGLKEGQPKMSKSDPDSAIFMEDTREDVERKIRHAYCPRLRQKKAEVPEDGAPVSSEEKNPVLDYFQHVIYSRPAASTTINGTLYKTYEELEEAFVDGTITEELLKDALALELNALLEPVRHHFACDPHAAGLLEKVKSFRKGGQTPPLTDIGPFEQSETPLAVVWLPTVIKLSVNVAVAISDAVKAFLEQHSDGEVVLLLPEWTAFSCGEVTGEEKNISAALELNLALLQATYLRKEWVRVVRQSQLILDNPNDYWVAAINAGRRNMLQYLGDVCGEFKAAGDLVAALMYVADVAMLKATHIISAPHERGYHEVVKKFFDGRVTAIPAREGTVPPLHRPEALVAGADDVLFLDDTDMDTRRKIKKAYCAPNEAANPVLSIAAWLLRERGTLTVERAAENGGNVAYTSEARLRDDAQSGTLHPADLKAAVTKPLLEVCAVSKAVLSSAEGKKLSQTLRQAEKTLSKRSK
Nature of the assay: Trypanosoma cruzi tyrosyl tRNA synthetase (TcYRS) _High Tyrosine SOP. Also: in the data most compounds retested in dose-response had high values. The assay is classed as functional. The note with it: 30 µM.

The target of assay [8] is T4, Tyrosyl-tRNA synthetase, putative (Trypanosoma cruzi (strain CL Brener)). Nature of the assay: Trypanosoma cruzi tyrosyl tRNA synthetase (TcYRS) SOP. It is filed as functional. The note with it: 30 µM.
The target of assay [9] is Chromo domain-containing protein 1 (Saccharomyces cerevisiae (strain ATCC 204508 / S288c) (Baker's yeast)) (UniProt P32657). As to the kind of experiment: ScCHD-1 Enzyme Inhibition Assay. Also: in the data most compounds retested in dose-response had high values. The assay is classed as functional. The note with it: 30 µM.

The structures appear in SMILES notation. For part of these data: Results with a measured potency or affinity are listed apart.

Sialic acid-binding Ig-like lectin 9 (Homo sapiens), sequence (Q9Y336 whole entry): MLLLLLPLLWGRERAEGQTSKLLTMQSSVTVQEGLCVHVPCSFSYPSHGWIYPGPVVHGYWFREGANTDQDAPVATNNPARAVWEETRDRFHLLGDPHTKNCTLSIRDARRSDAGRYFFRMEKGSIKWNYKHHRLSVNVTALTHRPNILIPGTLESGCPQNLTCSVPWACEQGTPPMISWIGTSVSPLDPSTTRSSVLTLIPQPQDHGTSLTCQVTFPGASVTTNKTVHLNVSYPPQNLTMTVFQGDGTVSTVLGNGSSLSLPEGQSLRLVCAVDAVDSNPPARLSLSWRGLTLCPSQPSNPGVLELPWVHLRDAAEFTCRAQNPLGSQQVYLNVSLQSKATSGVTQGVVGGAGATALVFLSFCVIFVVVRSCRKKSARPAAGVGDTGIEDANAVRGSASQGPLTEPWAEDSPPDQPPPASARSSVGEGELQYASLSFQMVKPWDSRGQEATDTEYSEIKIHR
Protein translocase subunit SecA (Escherichia coli (strain K12)), sequence (P10408 whole entry): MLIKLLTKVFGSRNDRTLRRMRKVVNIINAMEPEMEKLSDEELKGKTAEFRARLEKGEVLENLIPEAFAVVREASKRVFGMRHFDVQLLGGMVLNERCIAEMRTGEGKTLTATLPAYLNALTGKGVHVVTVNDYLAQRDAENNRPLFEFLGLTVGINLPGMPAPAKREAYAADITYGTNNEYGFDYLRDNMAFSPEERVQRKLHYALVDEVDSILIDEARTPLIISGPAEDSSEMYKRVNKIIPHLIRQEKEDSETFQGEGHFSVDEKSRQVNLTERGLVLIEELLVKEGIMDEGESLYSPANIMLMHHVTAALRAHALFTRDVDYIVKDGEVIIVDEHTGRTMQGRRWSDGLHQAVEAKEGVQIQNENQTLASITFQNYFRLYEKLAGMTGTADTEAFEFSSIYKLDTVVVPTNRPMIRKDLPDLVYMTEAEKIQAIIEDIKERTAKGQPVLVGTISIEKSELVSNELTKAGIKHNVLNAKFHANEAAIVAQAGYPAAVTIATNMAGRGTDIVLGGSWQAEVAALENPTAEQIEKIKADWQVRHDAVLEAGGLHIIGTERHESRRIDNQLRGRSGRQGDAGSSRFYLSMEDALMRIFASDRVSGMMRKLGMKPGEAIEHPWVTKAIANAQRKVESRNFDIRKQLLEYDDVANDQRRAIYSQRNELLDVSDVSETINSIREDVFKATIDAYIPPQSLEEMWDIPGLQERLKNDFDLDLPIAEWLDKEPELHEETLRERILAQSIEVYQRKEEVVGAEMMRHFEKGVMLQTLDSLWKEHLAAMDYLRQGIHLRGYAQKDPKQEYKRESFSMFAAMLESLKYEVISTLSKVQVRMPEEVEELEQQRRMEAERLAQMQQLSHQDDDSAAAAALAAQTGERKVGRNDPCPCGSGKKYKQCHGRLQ
Chromo domain-containing protein 1 (Saccharomyces cerevisiae (strain ATCC 204508 / S288c) (Baker's yeast)), sequence (P32657 whole entry, the tested form may be a part): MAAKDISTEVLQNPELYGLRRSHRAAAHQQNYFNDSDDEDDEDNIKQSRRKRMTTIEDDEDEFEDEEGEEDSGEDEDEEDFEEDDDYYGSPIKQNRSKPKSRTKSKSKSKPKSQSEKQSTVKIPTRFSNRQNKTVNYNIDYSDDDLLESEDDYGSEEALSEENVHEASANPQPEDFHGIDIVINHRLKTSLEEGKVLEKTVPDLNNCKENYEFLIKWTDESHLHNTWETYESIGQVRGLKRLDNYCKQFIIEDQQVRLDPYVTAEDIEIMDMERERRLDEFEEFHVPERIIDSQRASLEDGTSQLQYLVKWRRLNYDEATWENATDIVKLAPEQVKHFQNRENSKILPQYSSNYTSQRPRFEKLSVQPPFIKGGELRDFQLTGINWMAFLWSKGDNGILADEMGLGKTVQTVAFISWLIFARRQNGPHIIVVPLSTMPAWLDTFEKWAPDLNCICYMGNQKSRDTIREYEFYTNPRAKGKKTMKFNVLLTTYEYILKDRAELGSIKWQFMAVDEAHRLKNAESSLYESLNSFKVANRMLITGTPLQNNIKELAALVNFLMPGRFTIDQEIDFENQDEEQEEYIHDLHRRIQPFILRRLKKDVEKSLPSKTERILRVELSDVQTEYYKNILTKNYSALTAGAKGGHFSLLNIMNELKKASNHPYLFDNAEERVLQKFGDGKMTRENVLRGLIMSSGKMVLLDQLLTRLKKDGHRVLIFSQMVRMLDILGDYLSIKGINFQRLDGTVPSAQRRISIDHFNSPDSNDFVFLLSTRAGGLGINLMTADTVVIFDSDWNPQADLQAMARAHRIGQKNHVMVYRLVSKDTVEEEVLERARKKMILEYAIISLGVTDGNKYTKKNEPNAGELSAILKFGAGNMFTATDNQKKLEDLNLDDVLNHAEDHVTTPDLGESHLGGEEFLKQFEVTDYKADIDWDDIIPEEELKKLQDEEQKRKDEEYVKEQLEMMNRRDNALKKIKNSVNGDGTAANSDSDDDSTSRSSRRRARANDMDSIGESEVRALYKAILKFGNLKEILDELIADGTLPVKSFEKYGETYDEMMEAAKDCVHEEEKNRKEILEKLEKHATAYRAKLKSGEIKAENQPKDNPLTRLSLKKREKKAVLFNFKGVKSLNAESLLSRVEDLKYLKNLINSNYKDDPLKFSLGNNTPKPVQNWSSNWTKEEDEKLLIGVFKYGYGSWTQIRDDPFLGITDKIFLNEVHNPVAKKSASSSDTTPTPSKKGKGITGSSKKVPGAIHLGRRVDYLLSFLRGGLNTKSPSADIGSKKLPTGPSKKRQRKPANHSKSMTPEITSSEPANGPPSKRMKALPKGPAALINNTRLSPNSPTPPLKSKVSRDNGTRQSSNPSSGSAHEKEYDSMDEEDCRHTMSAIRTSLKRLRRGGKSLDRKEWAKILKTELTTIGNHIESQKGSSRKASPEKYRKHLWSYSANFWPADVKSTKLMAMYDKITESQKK

As to `CC(C)COCC(NC(=O)c1cccnc1)c1ccco1` (centres undefined), the Percent Effect in [1] was -5.15%; in [2], 10.8%; in [3], -37.5%; in assay [4], 3.03%; in the assay with Trypanosoma cruzi, 0.0943%; in [5], -4.01%. Further, the Percent Effect is -0.54% in assay [6]; 16.3% in the assay listed under Homo sapiens; 9.36% in assay [7]; 11.1% in [8]; -5.14% in [9].
For the compound `CC(C)n1ccnc1C1CCCN(c2ccnc3ccccc23)C1` (centres undefined), the Percent Effect in assay [1] was -5.45%; in assay [2], 2.67%; in [3], 3.66%; in assay [4], 2%; with Trypanosoma cruzi, -0.487%; in assay [5], -1.04%. The Percent Effect is 1.57% in assay [6]; 53.9% in the assay listed under Homo sapiens; 7.1% in assay [7]; 6.17% in assay [8]; -6.66% in assay [9].
As for `CCc1nc(CN2CCOC(Cn3nc(C)nc3C)C2)no1` (centres undefined), the Percent Effect was -1.49% in assay [1]; 23.7% in [2]; 2.58% in [3]; -7.19% in assay [4]; -2.33% in the assay with Trypanosoma cruzi; 4.32% in [5]. In addition, the Percent Effect in assay [6] was 3.64%; in the assay listed under Homo sapiens, 5.43%; in assay [7], 8.37%; in [8] it was 18.5%; in assay [9], -6.23%.
Regarding `O=C(NCc1ccccn1)[C@H]1COC[C@H]2CN(Cc3ccoc3)C[C@H]21`, the Percent Effect in assay [1] was -2.43%; in assay [2], 2.7%; in assay [3] it was 6.89%; in [4], -1.93%; in the assay on Trypanosoma cruzi, -6.16%; in [5], 2.87%. Moreover, the Percent Effect was 20.3% in assay [6]; -4.49% in the assay filed under Homo sapiens; 5.41% in assay [7]; 7.69% in assay [8]; -5.52% in assay [9].
Take `CC(O)CN1CCN(C(=O)c2ccc3c(c2)COC3)CC1` (centres undefined): the Percent Effect is -5% in assay [1]; 10.1% in assay [2]; -4.14% in assay [3]; 3.8% in assay [4]; 6.14% in the assay with Trypanosoma cruzi; -4.18% in assay [5]. Besides, the Percent Effect in [6] was 3.19%; in the assay filed under Homo sapiens, -12.6%; in assay [7], 4.43%; in assay [8], 16.5%; in assay [9] it was -13.8%.
As to `O=C(CN1CCOC(Cn2cccn2)C1)Nc1nccs1` (centres undefined), the Percent Effect in [1] is -3.64%; in [2] it was 21.6%; in assay [3] it was -3.52%; in assay [4] it was 14.3%; in the assay on Trypanosoma cruzi it was 6.22%; in [5], -1.29%. In addition, the Percent Effect in assay [6] was 8.8%; in the assay filed under Homo sapiens, 7.16%; in assay [7], 5.94%; in [8], 25.6%; in assay [9] it was -6.75%.
On to `COC(=O)c1ccc2ccn(CC3CCCO3)c(=O)c2c1` (centres undefined), for which the Percent Effect in assay [1] is -0.0971%; in assay [2], 5.48%; in assay [3], -14.6%; in [4], 5.25%; with Trypanosoma cruzi it was 0.979%; in assay [5], 12.3%. The Percent Effect in assay [6] worked out at 16.3%; in the assay listed under Homo sapiens it was 6.29%; in assay [7], 4.3%; in [8], 10%; in assay [9], 78.9%.
`CNC(=O)c1nc2c(s1)CCN(C(=O)c1cccnc1)CC2`: the Percent Effect is 2.24% in assay [1]; 0% in [2]; 4.01% in [3]; 3.91% in [4]; -3.67% in the assay with Trypanosoma cruzi; -50.4% in assay [5]. Besides, the Percent Effect in assay [6] was 3.42%; in the assay listed under Homo sapiens, 3.61%; in [7] it was 3.12%; in assay [8] it was 5%; in assay [9] it was -2.25%.
As for `N#Cc1ccccc1CN1CCCCC1Cn1cncn1` (centres undefined), the Percent Effect was -0.27% in assay [1]; 13.5% in assay [2]; -13.3% in assay [3]; -8.54% in [4]; -5.38% with Trypanosoma cruzi; 0% in assay [5]. The Percent Effect was -0.54% in assay [6]; 15.9% in the assay filed under Homo sapiens; 9.36% in [7]; 13.6% in [8]; -5.63% in assay [9].

Values taken from ChEMBL document CHEMBL3988442, “University of Dundee, Small-Polar-MMV Screening Library” (2021).
